For 26 compounds, Inhibition results are on record in ChEMBL document CHEMBL1157539, “Thousands of chemical starting points for antimalarial lead identification” (Nature, 2010).

The test relates to HepG2. Nature of the test: GSK_TCMDC: Percent inhibition of human HepG2 cell line. Test compounds present at 10uM. It counts as functional.
Take `COC(=O)c1ccc(CCC(C)NCC(O)c2cccc(Cl)c2)cc1.Cl` (stereo unspecified): the Inhibition came to 0%.
`CC1(C)N=C(N)N=C(N)N1OCc1ccc2ccccc2c1`: the Inhibition came out at 65%.
The compound `CC(C)C1=CC(=NOS(=O)(=O)c2ccccc2)C=C(C(C)C)C1=O` yielded an Inhibition of 23%.
`CN1CC[C@@H](Oc2cc(NC(=O)Nc3ccccc3Br)ccc2Cl)C1`: the Inhibition is listed as 26%.
The result for `CCOc1ccc(C=CC(=O)Nc2ccc3nc(N4CCN(C)CC4)cc(C)c3c2)cc1OC` reads 0%; that for `COc1cccc2c(NN=Cc3ccccc3F)ccnc12`, 6%; that for `CC1CN(Cc2cccc(F)c2)CCN1c1ccc(NC(=O)c2cccs2)cc1.O=C(O)C(F)(F)F` (stereo unspecified), 0%.
Then `CNCc1cccc2nc(-c3csc(Cc4cc(Cl)ccc4OCC(C)C)n3)[nH]c12`, with 9%.
Consider `O=c1cc(NCCCCNCc2cccc(C(F)(F)F)c2)[nH]c2ccccc12`, for which the Inhibition is 13%.
Compound `Cc1c(S(=O)(=O)Nc2cccc(CCN3CCCCC3CCN3CCCC3)c2)sc2ccc(Cl)cc12` (stereo unspecified) came in with an Inhibition of 22%.
In turn, `COc1ccc(Nc2ccnc3cc(-c4ccccn4)ccc23)cc1OC.Cl` registered an Inhibition of 14%.
Compound `O=C(Nc1ccccc1O)c1ccc(S(=O)(=O)c2ccc(Cl)cc2)cc1` had an Inhibition of 18%.
Compound `CC[C@H](C)CNC(=O)c1cncc(-c2ccc(CN3CCC(N4CCCC4)CC3)cc2)c1.O=C(O)C(F)(F)F` gave an Inhibition of 0%.
The result for `CCc1ccc(NC(=O)C=NNC(=N)N)cc1.O=S(=O)(O)O` reads 13%; that for `NC1CCN(c2cnn(Cc3cccc(NC(=O)Nc4ccc(-c5ccccc5)cc4)c3)c(=O)c2Cl)CC1.O=C(O)C(F)(F)F`, 5%; that for `Cn1nc(-c2cccc(CN[C@@H]3CCc4ccc(O)cc43)c2)c2cnc(NCCCN3CCCC3)nc21`, 9%.
The result for `O=C(Nc1cccc(-c2cccc(-c3nc4ccccc4[nH]3)c2)c1)Nc1ccc2c(c1)OCO2` reads 25%; that for `O=C(O)C(F)(F)F.OCCN1CCN(Cc2ccc(-c3ccc(-c4nc5cc(F)ccc5[nH]4)cc3)cc2)CC1`, 33%; that for `CC(C)N(Cc1ccc(-c2ccc(C(F)(F)F)cc2)cc1)C(=O)Cn1c(SCc2cccc(F)c2F)cc(=O)c2cc(CN3CCCCC3)ccc21.Cl`, 97%.
The result for `CN(C)c1ccc(-c2ccc(C(=O)NC3CCN(Cc4ccccc4F)CC3)s2)cc1.O=C(O)C(F)(F)F` reads 30%; that for `COc1ccc2[nH]ccc(=NN=Cc3ccccc3F)c2c1`, 23%.
For `CCCOc1ccc(C(F)(F)F)cc1NC(=O)c1nc2nc(C)cc(C)n2n1`, the Inhibition is recorded as 7%.
For the compound `Nc1cc(-c2cc3c(OCc4ccccc4)cccc3[nH]2)ccn1`, the Inhibition is on record as 23%.
`COc1ccc2c(N/N=C/c3cccc([N+](=O)[O-])c3)ccnc2c1` gave an Inhibition of 0%.
Then `COc1ccc(Nc2nc(NC3CCCC3)cc(-c3ccc(OC)cc3)n2)cc1`, with 12%; and `O=C(O)C(F)(F)F.O=C1OC2(CCN(Cc3cccc(-c4ncc[nH]4)c3)CC2)CN1CCNCc1ccccc1`, with 0%.
